The values below come from PubChem BioAssay (Tox21).

SMILES strings stand for the structures. Results filed as inconclusive are left out. Calls of active or inactive are those of the source. Calls follow the shape of the full dose curve.
% is scaled to controls: 0 for no effect and ±100 for the full control effect.

A short description of this experiment: qHTS assay to identify small molecule agonists of the endoplasmic reticulum stress response signaling pathway - cell viability counter screen (AID 1159517). Also: nearly all actives have a fitted effect of over 50% in size. As to conditions: ESRE-bla HeLa viability, CellTiter-Glo luminescence, 5 h; series mostly up to 61 µM. The source says: U.S. Tox21 Program National Center for Advancing Translational Sciences [NCATS] NIH Chemical Genomics Center [NCGC] U.S. Environmental Protection Agency [EPA] National Institutes of Environmental Health Sciences [NIEHS] National Toxicology Program [NTP] U.S. Food and Drug Administration [FDA] Tox21 Assay Overview: Endoplasmic Reticulum (ER) plays an important role in cellular signaling, protein folding/maturation, stress response, lipid biosynthesis, calcium storage and release etc. Under stress conditions, proteins in ER misfold or unfold, and leading to the expression of ER stress responsive genes. ER stress has been associated with a variety of pathophysiological conditions such as cancer, inflammation, neurodegenerative diseases, diabetes, ischemic heart disease etc. To identify the compounds that induce ER stress response, an ER stress reporter cell line, CellSensor ESRE-bla HeLa (Life Technologies, Carlsbad, CA) containing a beta-lactamase reporter gene under control of the Endoplasmic reticulum Stress Response Element (ESRE) was used to screen Tox21 10K compound library. The cytotoxicity of the Tox21 compound library against the ESRE-bla HeLa cell line was tested in parallel by measuring cell viability using the CellTiter-Glo assay in the same wells.
Tox21 Assay Protocol Summary: ESRE-bla HeLa cells were dispensed at 1,500 cells/6 uL of assay medium per well into black wall/clear-bottom 1536-well plates using a Multidrop Combi (ThermoFisher Scientific, Waltham, MA) dispenser. After the assay plates were incubated at 37 C and 5% CO2 for an overnight, 23 nL of compounds dissolved in DMSO, positive controls or DMSO only was transferred to the assay plate by a Pintool station (Kalypsys, San Diego, CA). The assay plates were incubated at 37 C and 5% CO2 for 5 hr. One uL of LiveBLAzer B/G FRET substrate (Life Technologies) was added using a FRD (Flying Reagent Dispenser, Aurora Discovery, San Diego, CA) and the plates were incubated at room temperature for 2 hr. Fluorescence intensity (405 nm excitation, 460 nm and 530 nm emissions) was measured using an Envision plate reader (PerkinElmer, Shelton, CT). For cytotoxicity, 4 ul/well of CellTiter-Glo reagent was added into the assay plates using an FRD. After 30 min incubation at room temperature, the luminescence intensity was measured using a ViewLux plate reader (PerkinElmer).
A general note: In qHTS, concentration-response curves come from the screen itself.
Take `OCCC1CCCCN1` (stereo not given): the call was inactive.
As to `CN(C)CCCNCCCN`, the molecule was called inactive.
On the same count and under the same terms, for `Cc1cccc(C(C)(C)C)c1O` the value was “inactive”.
On the same count and under the same terms, to `CC(C)(C)c1ccc(OCC2CO2)cc1` (stereo not given) belongs “inactive”.
Same read-out and setting: for `NCc1ccccc1` the value was “inactive”; for `NCCCOCCOCCOCCCN`, “inactive”; for `O=C(NS(=O)(=O)/C=C/c1cccs1)c1ccc(F)cc1Br`, “inactive”.
As to `CC[C@H](C)[C@@H](C(=O)O)n1sc2ccccc2c1=O`, the molecule was classed as inactive.
Same read-out and setting: to `CC1(C)CCC(C)(C)c2cc(NC(=O)c3ccc(C(=O)O)cc3)ccc21` belongs “inactive”; to `CC(C)(C)C1CCCCC1O` (stereo not given), “inactive”; to `CC(=O)OC/C=C/c1ccccc1`, “inactive”.
Same read-out and setting: for `CCCCOC(O)CC` (stereo not given) the value was “inactive”.
Turning to `CC(=O)SCc1ccco1`, the outcome was inactive.
With `CC(C)c1ccc2c(C(C)C)cc(C(C)C)c(S(=O)(=O)O)c2c1`, the result was inactive.
Turning to `CCCCCCc1ccc(N)cc1`, the molecule was called inactive.
Consider `CCOC(=O)CC(C)C`, for which the result was inactive.
As to `O=C(Nc1ccccc1)OCC(CN1CCCCC1)OC(=O)Nc1ccccc1` (stereo not given), the molecule was called inactive.
On to `O=C(O)c1cccc(N(Cc2cccnc2)c2ccc(OC(F)F)c(OC(F)F)c2)c1`, for which the call was inactive.
For `Nc1ccc(C(=O)Nc2ccccc2N)cc1`, the molecule was called inactive.
Turning to `CC(C(=O)O)c1ccc(C(=O)c2ccccc2)s1` (stereo not given), the result was inactive.
For `c1ccc(OCc2ccc(CCCN3CCOCC3)cc2)cc1`, the result was inactive.
As for `CN(c1nccc(=O)[nH]1)C1CCN(c2nc3ccccc3n2Cc2ccc(F)cc2)CC1`, the result was inactive.
The same measure, in the same setting: to `Cc1occc1S` belongs “inactive”; to `O=C(O)/C=C/c1cnc[nH]1`, “inactive”.
Take `CCN(CCO)CCCC(C)Nc1ccnc2cc(Cl)ccc12` (stereo not given): the activity change, negative = cytotoxicity is 5.2% [at 6.95 µM] (inactive).
For the molecule `O=C(c1ccccc1)c1ccc2n1CCC2C(=O)O` (stereo not given), the molecule was called inactive.
For the molecule `CC/C(=C\C(=N/O)C(N)=O)C(C)[N+](=O)[O-]` (stereo not given), the molecule was classed as inactive.
The same measure, in the same setting: for `CC(C)(C)c1cc(O)c(C(C)(C)C)cc1O` the value was “inactive”.
For `CCCCCCCCCCCCCCC1CO1` (stereo not given), the call was inactive.
On to `CCCC[C@H]1CN(CC2CCOCC2)C(=O)OC12CCN(C1(C)CCN(C(=O)c3c(C)ncnc3C)CC1)CC2`, for which the molecule was classed as inactive.
Consider `O=C(O)Cc1sc(-c2ccccc2)nc1-c1ccc(Cl)cc1`, for which the call was inactive.
On to `Oc1ccc(C(O)CNCCCCCCNCC(O)c2ccc(O)c(O)c2)cc1O` (stereo not given), for which the call was inactive.
As for `CN1CCC(OC(c2ccccc2)c2ccccc2)CC1`, the molecule was called inactive.
Still for that read-out and setting: to `CNCC[C@@H](Oc1ccccc1C)c1ccccc1` belongs “inactive”; to `CN1CCN(C2=Nc3ccccc3Sc3ccc(Cl)cc32)CC1`, “inactive”; to `CCN(CC)C(C)=O`, “inactive”.
As to `CC(=O)N(CC(=O)N(C)C)c1ccccc1`, the result was inactive.
Same read-out and setting: for `CN(C(=O)CCCOc1ccc2[nH]c(=O)ccc2c1)C1CCCCC1` the value was “inactive”; for `O=S1(=O)c2cccc3cccc(c23)N1CCCN1CCN(c2ccc(F)cc2)CC1`, “inactive”; for `CCCCC(CC)COCCCN` (stereo not given), “inactive”.
